Results filed as inconclusive are left out. Where a call stands in place of a potency, no number is given. Calls of active or inactive are those of the source. Unless noted, calls follow the shape of the full dose curve.
Assays:
[1] = biological target: Gonadotropin-releasing hormone receptor (Homo sapiens) (UniProt P30968); assay: Human gonadotropin-releasing hormone receptor (GnRHR) small molecule agonists, calcium flux assay in GnRHR-HEK293 cells (AID 1920063); also: nearly all actives have a fitted effect of over 35% in size
Chain of Gonadotropin-releasing hormone receptor (Homo sapiens) (P30968 whole entry, looked up): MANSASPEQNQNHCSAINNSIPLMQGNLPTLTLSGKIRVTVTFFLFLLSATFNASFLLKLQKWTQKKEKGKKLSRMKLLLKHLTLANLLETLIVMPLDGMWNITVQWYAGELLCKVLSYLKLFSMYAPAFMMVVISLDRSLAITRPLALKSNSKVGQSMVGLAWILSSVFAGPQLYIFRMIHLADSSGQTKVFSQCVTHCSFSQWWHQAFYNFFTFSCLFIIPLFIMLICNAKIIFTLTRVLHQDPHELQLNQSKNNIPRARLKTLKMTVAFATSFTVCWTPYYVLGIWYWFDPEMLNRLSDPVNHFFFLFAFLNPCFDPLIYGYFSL
Outline: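 Agonist activity was measured as intracellular calcium flux in HEK293 cells engineered to stably express human GnRHR. After dye loading for 1 hour at 37 C, compounds in DMSO were added and fluorescence was followed for 3 minutes.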

[2] = biological target: KiSS-1 receptor (Homo sapiens) (UniProt Q969F8); assay: Human kisspeptin (KISS1R) small molecule agonists, calcium flux assay in KISS1R-HEK293 cells (AID 1920064; active = well fitted activation curve with a large enough effect in the repeat runs)
Chain of KiSS-1 receptor (Homo sapiens) (Q969F8 whole entry, looked up): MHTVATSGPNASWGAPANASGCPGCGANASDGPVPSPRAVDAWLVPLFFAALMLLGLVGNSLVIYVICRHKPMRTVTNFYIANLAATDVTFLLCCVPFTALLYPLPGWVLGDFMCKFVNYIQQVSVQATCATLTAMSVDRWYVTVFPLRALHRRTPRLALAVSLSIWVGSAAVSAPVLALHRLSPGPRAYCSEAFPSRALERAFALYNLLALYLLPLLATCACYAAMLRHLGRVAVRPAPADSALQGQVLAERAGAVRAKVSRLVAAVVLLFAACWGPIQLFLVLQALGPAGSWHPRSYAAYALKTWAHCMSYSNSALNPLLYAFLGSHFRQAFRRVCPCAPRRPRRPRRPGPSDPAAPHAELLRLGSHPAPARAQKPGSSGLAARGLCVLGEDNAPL
Outline: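 Agonist activity is monitored as intracellular calcium rise in engineered HEK293 cells carrying human KISS1R. Cells are dye-loaded for 1 h at 37 C before compound addition, and fluorescence is recorded for 3 min.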

[3] = G protein-coupled receptor (GPCR) small molecule agonists, calcium flux assay: HEK293 wild type cell line counter screen (AID 1920065)
Outline: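 Seed cells, incubate 18 h (37 C, 5% CO2); add calcium dye, 1 h at 37 C; pin-transfer compounds, ATP control or DMSO; read fluorescence 480/540 nm each second for 3 min.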

[4] = biological target: 5-hydroxytryptamine receptor 2A (Homo sapiens) (UniProt P28223); assay: 5-hydroxytryptamine receptor 2A (HTR2A) small molecule antagonists, cell-based qHTS assay (AID 1963586); also: nearly all actives have a fitted effect of over 45% in size
Chain of 5-hydroxytryptamine receptor 2A (Homo sapiens) (P28223 whole entry, looked up): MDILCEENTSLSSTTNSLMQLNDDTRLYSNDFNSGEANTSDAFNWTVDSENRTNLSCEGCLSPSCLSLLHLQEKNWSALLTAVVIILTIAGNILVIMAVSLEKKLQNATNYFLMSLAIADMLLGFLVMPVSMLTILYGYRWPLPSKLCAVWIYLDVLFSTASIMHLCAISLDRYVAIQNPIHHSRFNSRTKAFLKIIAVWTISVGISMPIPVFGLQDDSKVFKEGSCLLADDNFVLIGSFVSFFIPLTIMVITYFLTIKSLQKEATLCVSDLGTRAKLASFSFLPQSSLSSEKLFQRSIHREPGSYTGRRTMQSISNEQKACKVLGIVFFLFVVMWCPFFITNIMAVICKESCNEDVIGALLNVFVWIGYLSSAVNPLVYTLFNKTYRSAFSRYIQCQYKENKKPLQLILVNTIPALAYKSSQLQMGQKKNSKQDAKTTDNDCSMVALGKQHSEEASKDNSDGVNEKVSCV
Outline: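 CHO cells stably expressing human HTR2A were plated for 18 h at 37 C, then loaded with calcium dye for 1 h. Compounds were preincubated 5 min at room temperature before DOI (4 nM solution) was added. Kinetic fluorescence was read for 3 min.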

[5] = biological target: 5-hydroxytryptamine receptor 2A (Homo sapiens) (UniProt P28223); assay: 5-hydroxytryptamine receptor 2A (HTR2A) small molecule agonists, cell-based qHTS assay (AID 1963587); also: nearly all actives have a fitted effect of over 30% in size; also: potency is read from the fitted curve at half-maximal effect
Outline: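 HTR2A-CHO cells, plated 18 h at 37 C/5% CO2, dye-loaded 1 h at 37 C; compounds in DMSO added by pin tool (agonist mode). Intracellular calcium flux read as kinetic fluorescence on FDSS over 2 min at 1 s intervals.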

[6] = biological target: Muscarinic acetylcholine receptor M1 (Homo sapiens) (UniProt P11229); assay: Cholinergic receptor muscarinic 1 (CHRM1) small molecule antagonists, cell-based qHTS assay (AID 1963588); also: nearly all actives have a fitted effect of over 40% in size
Chain of Muscarinic acetylcholine receptor M1 (Homo sapiens) (P11229 whole entry, looked up): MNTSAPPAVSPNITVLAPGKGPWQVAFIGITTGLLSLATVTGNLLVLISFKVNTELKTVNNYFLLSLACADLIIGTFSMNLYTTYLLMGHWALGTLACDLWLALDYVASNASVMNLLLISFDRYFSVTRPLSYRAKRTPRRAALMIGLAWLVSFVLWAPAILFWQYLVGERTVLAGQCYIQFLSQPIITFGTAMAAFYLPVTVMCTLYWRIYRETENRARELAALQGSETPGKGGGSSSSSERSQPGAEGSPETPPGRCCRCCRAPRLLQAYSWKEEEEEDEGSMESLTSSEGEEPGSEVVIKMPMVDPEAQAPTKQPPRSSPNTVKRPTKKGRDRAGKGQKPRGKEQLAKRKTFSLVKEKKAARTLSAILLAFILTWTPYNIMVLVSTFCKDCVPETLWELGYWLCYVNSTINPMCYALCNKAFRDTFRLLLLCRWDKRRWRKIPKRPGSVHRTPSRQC
Outline: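 Compounds were tested at 15 concentrations in three independent runs. Dye-loaded CHRM1-CHO cells were exposed 5 min at room temperature before stimulation by acetylcholine added at 50nM. Intracellular calcium was read kinetically on FDSS for 3 min.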

[7] = p53 small molecule agonists, cell-based qHTS assay with human liver microsomes (AID 1963577);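 also: p53 response element beta-lactamase reporter cells with liver microsomes plus NADPH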
Outline: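 With metabolic activation: human liver microsomes (0.5 mg/mL final) plus NADPH (0.5 mg/mL final) added alongside compounds to p53RE-bla cells; 16 h 37 C exposure; beta-lactamase read by LiveBLAzer fluorescence.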

[8] = p53 small molecule agonists, cell-based qHTS assay with rat liver microsomes (AID 1963578)
Outline: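 Metabolic activation by rat liver microsomes and NADPH, each 0.5 mg/mL final, added right after compounds to p53RE-bla reporter cells (4,000/well, plated 5 h earlier). 16 h at 37 C, then LiveBLAzer substrate for 2 h at room temperature in the dark; fluorescence read-out.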

[9] = p53 small molecule agonists, cell-based qHTS assay with rat liver microsomes: qHTS cell viability counter screen (AID 1963580); also: nearly all actives have a fitted effect of over 45% in size
Outline: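 Counter screen for cytotoxicity under metabolic activation: rat liver microsomes and NADPH, 0.5 mg/mL final each, added with compounds to p53RE-bla HCT-116 cells; 16 h at 37 C, then ATP luminescence read.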

[10] = p53 small molecule agonists, cell-based qHTS assay: qHTS cell viability counter screen (AID 1963581); also: nearly all actives have a fitted effect of over 45% in size
Outline: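 Viability was counter-screened in parallel with the p53 agonist reporter by measuring intracellular ATP luminescence in the same HCT-116 p53RE-bla wells after 16 h compound treatment at 37 C.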

[11] = p53 small molecule agonists, cell-based qHTS assay (AID 1963582; active = well fitted activation curve with a large enough effect in the signal ratio in the repeat runs, not every such curve was filed as active; the % refers to the signal ratio)
Outline: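 Cells carrying a p53-responsive bla reporter are treated with test compounds for 16 h at 37 C; beta-lactamase activity is then detected with LiveBLAzer B/G FRET substrate after 2 h at room temperature.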

[12] = biological target: Muscarinic acetylcholine receptor M1 (Homo sapiens) (UniProt P11229); assay: Cholinergic receptor muscarinic 1 (CHRM1) small molecule agonists, cell-based qHTS assay (AID 1963589); also: nearly all actives have a fitted effect of over 35% in size
Outline: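 Cells were plated and incubated 18 h at 37 C/5% CO2, loaded with calcium dye for 1 h at 37 C, then treated with compounds in DMSO. Fluorescence was recorded kinetically at 1 sec intervals.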

[13] = biological target: Beta-2 adrenergic receptor (Homo sapiens) (UniProt P07550); assay: Adrenergic beta2 receptor (ADRB2) small molecule antagonists, cell-based qHTS assay (AID 1963592); also: series mostly up to about 92 µM; nearly all actives have a fitted effect of over 50% in size
Chain of Beta-2 adrenergic receptor (Homo sapiens) (P07550 whole entry, looked up): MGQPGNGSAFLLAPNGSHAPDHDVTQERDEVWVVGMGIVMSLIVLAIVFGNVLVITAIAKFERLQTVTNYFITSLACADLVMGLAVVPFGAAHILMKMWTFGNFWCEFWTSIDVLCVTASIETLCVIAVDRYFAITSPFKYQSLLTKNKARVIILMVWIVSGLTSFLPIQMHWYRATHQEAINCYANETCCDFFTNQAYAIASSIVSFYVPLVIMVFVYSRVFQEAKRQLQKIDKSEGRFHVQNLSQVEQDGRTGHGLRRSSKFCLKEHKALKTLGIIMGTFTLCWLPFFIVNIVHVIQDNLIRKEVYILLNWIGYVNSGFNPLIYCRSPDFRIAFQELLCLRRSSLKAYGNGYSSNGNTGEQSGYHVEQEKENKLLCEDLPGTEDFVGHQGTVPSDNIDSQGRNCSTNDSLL
Outline: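 Assay format: CHO-ADRB2 cells, 18-20hr seeding at 37C/5% CO2, then compound plus 1nM isoproterenol agonist mix for 0.5hr RT. Homogeneous time-resolved fluorescence cAMP detection after 1hr, expressed as 665/615 nm ratio.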

[14] = biological target: D(2) dopamine receptor (Homo sapiens) (UniProt P14416); assay: Dopamine D2 receptor (DRD2) small molecule agonists, cell-based qHTS assay (AID 1963594); also: nearly all actives have a fitted effect of over 35% in size
Chain of D(2) dopamine receptor (Homo sapiens) (P14416 whole entry, looked up): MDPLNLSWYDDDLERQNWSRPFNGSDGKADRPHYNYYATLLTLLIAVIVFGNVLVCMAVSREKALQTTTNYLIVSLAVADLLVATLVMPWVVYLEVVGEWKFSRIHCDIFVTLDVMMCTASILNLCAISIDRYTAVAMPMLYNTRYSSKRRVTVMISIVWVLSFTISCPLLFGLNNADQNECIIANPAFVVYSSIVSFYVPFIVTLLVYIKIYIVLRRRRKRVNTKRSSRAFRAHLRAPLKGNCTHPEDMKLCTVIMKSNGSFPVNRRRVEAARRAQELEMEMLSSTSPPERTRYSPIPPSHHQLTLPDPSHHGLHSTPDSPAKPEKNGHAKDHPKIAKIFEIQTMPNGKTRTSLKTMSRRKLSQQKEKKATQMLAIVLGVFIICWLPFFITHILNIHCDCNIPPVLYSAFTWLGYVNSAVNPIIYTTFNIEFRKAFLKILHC
Outline: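 HEK293 cells stably expressing DRD2 were cultured 24 h at 37 C, then given Ro20-1724 (0.1 mM final) and compounds for 10 min at room temperature. NKH477 (200nM) was then added for 30 min. cAMP was read by HTRF.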

[15] = biological target: D(2) dopamine receptor (Homo sapiens) (UniProt P14416); assay: Dopamine D2 receptor (DRD2) small molecule antagonists, cell-based qHTS assay (AID 1963595; active = well fitted inhibition curve with a large enough effect in the signal ratio in the repeat runs, with a control signal flat; the % refers to the signal ratio)
Outline: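 In this cell-based antagonist screen, compounds act for 10 min at room temperature before a 30 min challenge with 12 nM quinpirole and 200 nM NKH477. cAMP is quantified by HTRF competition in DRD2-HEK293 cells containing 0.1 mM Ro20-1724.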

[16] = p53 small molecule agonists, cell-based qHTS assay with human liver microsomes: qHTS cell viability counter screen (AID 1963579); also: nearly all actives have a fitted effect of over 45% in size
Outline: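 Metabolic activation used human liver microsomes and NADPH, both 0.5 mg/mL final, over 16 hours at 37 C on p53RE-bla cells (4,000/well). Cytotoxicity measured by CellTiter-Glo luminescence, 30 min at room temperature.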

[17] = cAMP Responsive Elements (CRE) small molecule agonists, cell-based qHTS assay (AID 1963590)
Outline: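 Cells carrying a CRE-driven beta-lactamase reporter (HEK 293T) are seeded, incubated overnight (18 h), and treated with test compounds for 3 h at 37 C; reporter activity is then detected with a FRET substrate after 2 h at room temperature.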

[18] = cAMP Responsive Elements (CRE) small molecule antagonists, cell-based qHTS assay (AID 1963591; active = well fitted inhibition curve with a large enough effect in the signal ratio in the repeat runs, not every such curve was filed as active; the % refers to the signal ratio; also: potency is read from the fitted curve at half-maximal effect)
Outline: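 Cells (CRE-bla HEK 293T, DMEM with 10% dialyzed FBS and 25 mM HEPES) are seeded and incubated 18 h. Compounds are added with NKH477 agonist at 0.25 uM final for 3 h, then FRET substrate for 2 h.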

[19] = biological target: Beta-2 adrenergic receptor (Homo sapiens) (UniProt P07550); assay: Adrenergic beta2 receptor (ADRB2) small molecule agonists, cell-based qHTS assay (AID 1963593);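 also: CHO cells stably overexpressing human ADRB2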
Outline: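 CHO cells stably over-expressing ADRB2 were plated overnight at 37C, then dosed with compounds plus a stimulation mix containing 100uM IBMX and 25uM Ro-20-1724 for 0.5hr at room temperature. cAMP was measured by HTRF competition, 1hr.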

For `c1cc2ccc3cccc4ccc(c1)c2c34`, the Potency [1] was “inactive”, the Potency [2] was “inactive” and the Potency [3] was “inactive”. The Potency [4] was “inactive”, the Potency [5] was “inactive” and the Potency [6] was “inactive”.

In the case of `c1ccccc1`, the Potency [7] is reported as “inactive”, the Potency [8] is reported as “inactive” and the Potency [9] is reported as “inactive”. For the same molecule, the Potency [10] was “inactive” and the Potency [11] was “inactive”.

In the case of `Cc1ccc(O)cc1C`, the Potency [4] is reported as “inactive”, the Potency [5] is reported as “inactive” and the Potency [6] is reported as “inactive”. For the same molecule, the Potency [12] was “inactive”, the Potency [13] was “inactive” and the Potency [14] was “inactive”. The Potency [15] was “inactive”.

For `S=C(SSC(=S)N1CCCCC1)N1CCCCC1`, the Potency [1] was “inactive”, the Potency [2] was “inactive” and the Potency [7] was “inactive”. The Potency [8] was “inactive”, the Potency [16] was “inactive” and the Potency [11] was “inactive”. For the same molecule, the Potency [4] was “inactive”, the Potency [5] was 10.7 µM (active) and the Potency [6] was “inactive”. For the same molecule, the Potency [12] was “inactive”, the Potency [17] was “inactive” and the Potency [18] was 1.68 µM (active). The Potency [13] was “inactive”, the Potency [19] was “inactive” and the Potency [14] was “inactive”. For the same molecule, the Potency [15] was “inactive”.

— PubChem BioAssay (Tox21)
